High-throughput results deposited in PubChem BioAssay by several laboratories.
Only some compounds are listed: those with a hit (about 2.2% of all), similar ones and a draw of the others.
IEC-6 cytotox: IEC-6 cytotoxicity, counter-screen for KLF5 inhibitors; 0.78% of 290,000 active; luminescence viability; inhibition, % at 5 µM; in the data active means inhibition above about 22%
APP transl inh: APP translation inhibition; SH-SY5Y APP 5'UTR-luciferase reporter, luminescence; inhibition, % at 2 µM; 0.82% of 190,000 active;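 active means inhibition above a set limit, derived from the sample mean plus 3 SD, cut at about 45% in these data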
KLF5 inhibitor: kruppel-like factor 5 inhibition; DLD-1 KLF5 promoter-luciferase reporter, luminescence; inhibition, % at 5 µM; 0.23% of 290,000 active; AID 1700;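 active means inhibition above a per-plate limit of that plate's mean compound inhibition plus 3 SD, cut at about 60% in these data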;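 further: higher means less KLF5 promoter-driven luciferase light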
Ba/F3 V617F tox: reduce viability of Ba/F3 cells dependent on JAK2V617F | Ba/F3 EpoR-JAK2V617F viability, ATP luminescence | inhibition, % at 5.6 µM | 1.1% of 220,000 active;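 active means inhibition above the campaign mean plus 3 SD over all tested compounds, cut at about 24% in these data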;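 further: cytokine-independent growth of Ba/F3 cells driven by EpoR plus mutant JAK2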
aSyn 5UTR inh: MLPCN primary screen, SNCA 5' untranslated region; alpha-synuclein 5'UTR reporter, inhibitor activity; inhibition, % (tested at 7.5 µM); 0.82% of 300,000 active; AID 1813; in the data active means inhibition above about 60%;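 further: H4 neuroglioblastoma cells stably carrying SNCA 5'UTR luciferase fusion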
BaF3 parental: parental Ba/F3 viability inhibition as JAK2V617F counter-screen; CellTiter-Glo ATP luminescence; inhibition, % at 5.6 µM; 1.1% of 220,000 active;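 active means inhibition above a per-campaign cutoff, the mean inhibition of all tested compounds plus 3 SD, cut at about 27% in these data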
Each line names hits and unclear results; the compound was inactive in the other large screens.

O=C(CC(=O)N/N=C/c1c(Cl)cccc1Cl)NCc1cccnc1	none (no result: APP transl inh, Ba/F3 V617F tox, BaF3 parental)
Cc1cccc(NC(=O)C2(c3cccs3)CCOCC2)c1	none
O=C(Nc1ccc([N+](=O)[O-])cc1)c1ccc(S(=O)(=O)N2CCCC2)cc1	none (no result: APP transl inh, Ba/F3 V617F tox, BaF3 parental)
CC(OC(=O)c1cccc(S(=O)(=O)N2CCCCCC2)c1)C(=O)Nc1ccc(S(N)(=O)=O)cc1 (centres undefined)	none (no result: IEC-6 cytotox, APP transl inh, KLF5 inhibitor, Ba/F3 V617F tox, BaF3 parental)
O=C1c2cccc3c([N+](=O)[O-])ccc(c23)C(=O)N1Cc1cccnc1	APP transl inh 82.4, Ba/F3 V617F tox 41.6, BaF3 parental 36.6
Cc1ccnc(NC(=O)c2ccc([N+](=O)[O-])o2)c1	none
COc1ccccc1P(=O)(Cc1ccccc1[N+](=O)[O-])c1ccccc1 (centres undefined)	none (no result: APP transl inh, Ba/F3 V617F tox, BaF3 parental)
COc1ccc(CNC(=O)[C@H](C)NC(=O)C2CCN(C(=O)[C@@H](N)CCSC)CC2)cc1	none (no result: APP transl inh, Ba/F3 V617F tox, BaF3 parental)
N#CC[n+]1cc(-c2ccc(Cl)cc2)n2c1CCC2	none
O=C(O)c1ccc(OCc2cn3ccccc3n2)cc1	none (no result: APP transl inh)
O=C(c1sc(N2CCOCC2)nc1-c1ccccc1)N1CCCCC1	none
O=C(CCn1nc(-c2ccccc2)c2ccccc2c1=O)NN1CCOCC1	none
Oc1ccc(COCc2ccccc2)c2cccnc12	aSyn 5UTR inh inconclusive
Cc1cc(/C=C2\SC(=Nc3ccccc3)NC2=O)c(C)n1-c1ccc(S(N)(=O)=O)cc1	APP transl inh 53, Ba/F3 V617F tox 28, BaF3 parental 63
COC(=O)CCS(=O)(=O)c1nc(-c2ccccc2)cc(C(F)(F)F)n1	none
COc1ccc(N2CCN(S(=O)(=O)CCNC(=O)Cc3ccc([N+](=O)[O-])cc3)CC2)cc1	aSyn 5UTR inh 65 (no result: APP transl inh, Ba/F3 V617F tox, BaF3 parental)
Cc1ccc(-c2ccnc3c(Cl)c(C)nn23)cc1	aSyn 5UTR inh 69 (no result: APP transl inh, Ba/F3 V617F tox, BaF3 parental)
C/C(=N\NC(=O)c1ccc(NS(=O)(=O)c2cccs2)cc1)c1ccccn1	aSyn 5UTR inh 71 (no result: APP transl inh)
O=[N+]([O-])c1ccc(/C=N/N=C/c2ccc([N+](=O)[O-])o2)o1	APP transl inh 94 (no result: aSyn 5UTR inh)
OCCN(CCO)CC(O)COc1ccc(C23CC4CC(CC(C4)C2)C3)cc1 (centres undefined)	APP transl inh 53, aSyn 5UTR inh 76
COc1ccc(C(=O)c2cc([N+](=O)[O-])ccc2N2CCCC2)cc1	APP transl inh 61
Cc1cc(NC(=O)CSc2nncn2N)no1	none
O=C(O)C1CSC(c2ccccc2)N1C(=O)c1ccco1 (centres undefined)	APP transl inh 49.9
Cn1c(SCCOc2ccccc2Cl)nnc1-c1cccs1	Ba/F3 V617F tox 34.9, BaF3 parental 37.1
CN1CCN(C(c2ccc(C(F)(F)F)cc2)c2cc(Cl)c3cccnc3c2O)CC1 (centres undefined)	none (no result: APP transl inh, Ba/F3 V617F tox, BaF3 parental)
O=C(COc1ccc(S(=O)(=O)Nc2ccccc2)cc1)NCc1ccncc1	BaF3 parental 54
COc1ccc(OC)c(C(=O)c2ccc(C(=O)c3cc(OC)ccc3OC)cc2)c1	none
O=C(Nc1cccc(-c2cn3cccnc3n2)c1)c1ccco1	none
CCC(=O)c1cn(CC(=O)OC)c2ccccc12	APP transl inh 68
COc1ccc(CNC(=O)C/C(C)=N/NC(=O)c2ccc(OC)cc2OC)cc1	none (no result: APP transl inh, Ba/F3 V617F tox, BaF3 parental)
O=C(CN1CCCCC1)N=Nc1c(O)[nH]c2ccccc12	none
CS(=O)(=O)c1ccc(S(=O)CC(=O)OCc2ccccc2)c([N+](=O)[O-])c1 (centres undefined)	APP transl inh 48, Ba/F3 V617F tox 43
Cc1cc(C(=O)N2CCCC(CO)(Cc3ccc(F)cc3)C2)c(C)o1 (centres undefined)	none (no result: APP transl inh, Ba/F3 V617F tox, BaF3 parental)
CCN(CC(=O)Nc1c(F)cccc1F)C(=O)C1CCN(c2ncnc3sc(C)c(C)c23)CC1	none (no result: IEC-6 cytotox, APP transl inh, KLF5 inhibitor, Ba/F3 V617F tox, BaF3 parental)
COc1ccc(C2(O)CN(c3ccc(C)cc3)C3=[N+]2CCCC3)cc1 (centres undefined)	BaF3 parental 34
CS(=O)(=O)c1nc(-c2ccc(F)cc2)cc(C(F)(F)F)n1	IEC-6 cytotox 25.1
COc1ccc(/C=C2\SC(=S)N(CCCC(=O)N3CCCCC3CCO)C2=O)cc1 (centres undefined)	aSyn 5UTR inh 68 (no result: APP transl inh, Ba/F3 V617F tox, BaF3 parental)
COc1ccc(NC(=O)CCS(=O)(=O)c2ccccc2Cl)cc1S(=O)(=O)Nc1ccc(Cl)cc1	BaF3 parental 68.9
O=C(NCCc1ccccc1)c1cccnc1	none
CS(=O)(=O)Nc1cccc2cccnc12	none (no result: aSyn 5UTR inh)
Cc1ccc2nc(N(CCCN(C)C)C(=O)c3ccc(S(=O)(=O)N4CCc5ccccc5C4)cc3)sc2c1	aSyn 5UTR inh 88 (no result: APP transl inh, Ba/F3 V617F tox, BaF3 parental)
CCCc1n(CC(O)COCc2ccccc2)c2ccccc2[n+]1C (centres undefined)	BaF3 parental 34
N/C(=N\OC(=O)c1cc([N+](=O)[O-])ccc1Cl)c1cccnc1	aSyn 5UTR inh 88 (no result: APP transl inh)
CC1CC(=O)c2c(cc3c(-c4c(O)cc(O)c5c(O)c6c(cc45)OC(C)CC6=O)c(O)cc(O)c3c2O)O1 (centres undefined)	APP transl inh 50.0, aSyn 5UTR inh 70.2
O=C1C=CC(O)(c2cc(=O)c3c(O)cc(O)cc3o2)C=C1	Ba/F3 V617F tox 44, BaF3 parental 47
CCOc1ccc(OCc2ccc(C(=O)N/N=C(\C)c3ccccn3)cc2)cc1	APP transl inh 78, aSyn 5UTR inh 64
O=C(O)c1ccc(N/N=C/c2ccc(OC(=O)c3cccc(Cl)c3)cc2)cc1	aSyn 5UTR inh 76.0 (no result: APP transl inh)
COc1ccc2c(c1)C=C(CN1CCC(CO)(CCc3ccccc3)CC1)CO2	none
CCOC(=O)c1c(-c2ccc(OC)cc2)oc2cc(Br)c(O)cc12	none (no result: APP transl inh, Ba/F3 V617F tox, BaF3 parental)
CC(C)NC(=O)C(C)Oc1ccc(S(=O)(=O)NCc2ccc3c(c2)OCO3)cc1 (centres undefined)	none (no result: APP transl inh, Ba/F3 V617F tox, BaF3 parental)
Cc1ccc(CSc2nc3ccncc3[nH]2)cc1	aSyn 5UTR inh 72.5
CC(C)CC(=O)NC(=S)NNC(=O)c1ccc(NC(=O)C2CCCCC2)cc1	aSyn 5UTR inh 74.7
Cn1c(CSCc2ccc(Cl)cc2)n[nH]c1=S	none
CC1CCC(=NNc2ccc(C(F)(F)F)cc2[N+](=O)[O-])CC1 (centres undefined)	none
COc1ccc2nc(SCC(=O)NC3CCCCC3)[nH]c2c1	none (no result: APP transl inh, Ba/F3 V617F tox, BaF3 parental)
CCOc1ccc2ccccc2c1C(=O)N1CCN(c2ccccc2)CC1	IEC-6 cytotox 25, Ba/F3 V617F tox 46, BaF3 parental 42
Cn1c(N)c(C(=O)COC(=O)CC2CC3CCC2C3)c(=O)n(C)c1=O (centres undefined)	BaF3 parental 59.7
O=C(NC1CC1)c1sc2ccccc2c1Cl	none (no result: APP transl inh, Ba/F3 V617F tox, BaF3 parental)
S=C(Nc1ccc(Cl)cc1)c1nc2ccccc2s1	none
CCCC12CN3CC(C)(CN(C1)C3c1ccc(OC)cc1)C2=O (centres undefined)	BaF3 parental 94
CCN(Cc1ccncc1)C(=S)Nc1ccc(Cl)cc1	Ba/F3 V617F tox 24.0, BaF3 parental 26.9
O=C(Nc1ccc(Cl)cn1)c1ccc([N+](=O)[O-])o1	APP transl inh 47.4
Cc1cc(NC(=O)C(C)Sc2nc(-c3ccccc3)cc(=O)[nH]2)no1 (centres undefined)	none (no result: APP transl inh, Ba/F3 V617F tox, BaF3 parental)
CCOc1ccc(N2CC(C(=O)Nc3c(C)n(C)n(-c4ccccc4)c3=O)CC2=O)cc1 (centres undefined)	none
CCN(CC)C(=S)Nc1ccc(Cl)c(Cl)c1	BaF3 parental 31.8
CCC(C)[C@H]1CNCCN1CCc1cccc(F)c1 (some centres undefined)	none (no result: IEC-6 cytotox, APP transl inh, KLF5 inhibitor, Ba/F3 V617F tox, BaF3 parental)
COc1ccc(-n2c(CCC(=O)O)ccc2-c2ccccc2)cc1	BaF3 parental 29.4
